The panel holds about 83,000 compounds, 20% with a hit somewhere; the sample as a whole holds those more often.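 Single-dose data. Exposure time 48 hours. Values below 10 considered active.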 A number with no mark means an inactive call. Calls of active or inactive are those of the source.
What follows are compounds tested on T-47D breast (assay: NCI-60 one-dose screen, 48 h (100 = growth as untreated, 0 = no growth, -100 = all killed)). Conditions: 10 µM.
Protocol: Growth inhibition of the T-47D human tumor cell line is measured as a screen for anti-cancer activity. Cells are grown in 96 well plates and exposed to the test compound for 48 hours. Compounds are tested at a single concentration, which is 10^-5 M for most compounds. The reported endpoint is percent growth (GI% or GIPRCNT), where numbers from 0 - 100% represent growth inhibition, and numbers from -100% - 0 represent cell death. For example, a value of 40 represents 60% growth inhibition. A value of 0 means no net growth occurred over the course of the experiment. A value of -40 indicates 40% of cells at the beginning of the experiment died by the end of the experiment. A value of -100 means all cells are dead at the end of the experiment.
NCI-60 Human Tumor Cell Lines Screen was performed using the standard one-dose NCI protocol, which is described in more detail at https://dtp.cancer.gov/discovery_development/nci-60/default.htm.
Compounds with GIPRCNT values below 10 were considered active. Activity score was based on GIPRCNT using the following formula: […]
Score is 0 for GIPRCNT values of 100 or above, 50 for GIPRCNT values of 0, and 100 for GIPRCNT values of -100.
`COc1cc(Cl)cc(-c2nn(-c3cccc(NC(=O)Nc4cccc(C(F)(F)F)c4)c3)cc2-c2ccncc2)c1` was tested, and the growth was -0.45% (active).
`COc1cccc2c1C(=O)c1c(O)c3c(c(O)c1C2=O)C[C@@](O)(C(=O)COC(=O)c1cccnc1)C[C@@H]3OC1CC(N)C(O)C(C)O1` (stereo not given in full) was tested, and the growth was -2.37% (active).
Work on `COc1ccc(OC)c([N+](=O)[O-])c1C=O` yielded a growth of 56.5%.
With `Cc1[nH]nc2c(=S)[nH]c(=O)[nH]c12` the growth was 104%.
In the case of `CC1(C)CCc2cc(-c3ccn(S(=O)(=O)c4ccc(Cl)cc4)n3)ccc2O1`, the growth was 54.1%.
For `COc1ccc(-c2nnc(SC/C(=N\O)c3ccccc3)o2)cc1`, the growth was 91.8%.
With `COCc1cc2c(cc1Br)OCO2` the growth was 98.4%.
`COc1cc2c3c(cccc3c1)C(=O)N(CCN1CCCC1)C2=O` was tested, and the growth was 25.3%.
`O=C(CCc1ccccc1)N1CCN(C(=O)CCc2ccccc2)CC1` showed a growth of 108%.
In the case of `CC(=O)N(O)c1ccc(/C=C/c2ccccc2)cc1`, the growth was 20.5%.
`Oc1ccc(Cn2cc3c(c2-c2ccccc2)CCc2cnoc2-3)cc1` was tested, and the growth was 78.4%.
For `COc1ccc(/C(=C/c2cc(OC)c(OC)cc2[N+](=O)[O-])C(=O)O)cc1`, the growth was 94.8%.
In the case of `COc1cc(Nc2ccnc(N3CCN(c4ccnc5cc(Cl)ccc45)CC3)n2)cc(OC)c1`, the growth was -16.6% (active).
`CCN1CCN(c2ccc(Nc3ncnc4c3nnn4CCc3cc(OC)cc(OC)c3)cc2)CC1` was tested, and the growth was 73.3%.
In the case of `O=c1[nH]c(=O)n(C2C[C@@H](O)[C@@H](CO)O2)cc1F` (stereo not given in full), the growth was 54.3%.
Compound `COc1cc(C)c2sc3ccccc3c(=O)c2c1NCCN(C)C` has a growth of 78.4%.
`Nc1ccc(C2=CC(c3ccc(Cl)cc3)N3C=CSC3=N2)cc1` (stereo not given) was tested, and the growth was -11% (active).
In the case of `CCn1nc(-c2ccc(C(=O)OC)cc2)nc2c(=O)n(C)c(=O)nc1-2`, the growth was 84.1%.
`O=C(N/N=C\c1cc(Cl)ccc1O)c1ccncc1` showed a growth of 30.1%.
`CCOC(=O)CNC(=O)Nc1ccc(Oc2ccc(NC(=O)NCC(=O)OCC)cc2)cc1` gave a growth of 106%.
`Cc1cc(=O)oc2cc(OCc3cn(CC(O)CO)nn3)ccc12` (stereo not given) showed a growth of 86.8%.
`COc1cc(OC)cc(N2CCN(C(=O)Nc3nc4cc(F)ccc4nc3OC)CC2)c1` showed a growth of 70.4%.
Compound `CC(=O)Nc1nc(C)c(C(=O)N/N=C/c2cccn2C)s1` has a growth of 121%.
In the case of `Cc1ccc(S(=O)(=O)Oc2ccccc2-c2ccccc2)cc1`, the growth was 37.1%.
Work on `O=C(O)c1ccccc1C(=O)c1cccc2c(F)cccc12` yielded a growth of 94.5%.
Work on `O=NN(CCCl)C(=O)Nc1ccc(NC(=O)N(CCCl)N=O)cc1` yielded a growth of 102%.
`O=C(Cn1ccc(=O)[nH]c1=O)c1ccc([N+](=O)[O-])o1` was tested, and the growth was 80.4%.
With `CCOC(=O)c1c(C)n(-c2ccc(Cl)cc2)c2ccc(OC(=O)/C=C/c3ccccc3)cc12` the growth was 82.7%.
`NC(=O)C12C(=O)NC(=O)C1(C(=O)O)C21CCCC1` (stereo not given) gave a growth of 114%.
Work on `CCCCCN(CCCCC)C(C)C(O)c1ccc2cc(Cl)c3ccccc3c2c1` (stereo not given) yielded a growth of 83.8%.
`COc1ccc(Cn2cc3c(c2-c2ccccc2)CC(C)(C)c2cnoc2-3)cc1` showed a growth of 30.7%.
`CC1=CC2OC34COC3CC(OC(=O)C(F)(F)F)C4(C)C2(C)CC1` (stereo not given) gave a growth of 94.2%.
With `COc1cc(-c2nc3ccccc3[nH]2)ccc1OCc1nnc(-c2ccc(Br)cc2)o1` the growth was 68.4%.
`COc1ccc(-c2nnc(COc3ccc(NC(=O)Nc4cccc(C(F)(F)F)c4)cc3F)o2)cc1` showed a growth of 34.8%.
In the case of `N#CN1CC[C@H](C(=O)Nc2ncc(-c3ccncc3)s2)C1`, the growth was -23.4% (active).
Compound `COc1cc(C2C=C(c3ccc(Cl)c(Cl)c3)N=C3SC(C)=CN32)cc(OC)c1OC` (stereo not given) has a growth of 51.1%.
In the case of `O=S(=O)(NC1c2ccccc2Oc2ccccc21)c1ccccc1`, the growth was 82.3%.
With `CCCCOCC(=O)NC(NP(=O)(N(C)C)N(C)C)C(Cl)(Cl)Cl` (stereo not given) the growth was 7.73% (active).
`COC(=O)[C@]12CC[C@@H](C)[C@H](C)[C@@H]1C1=CC[C@@H]3[C@@]4(C)CC(=O)[C@H](O)[C@@](C)(CO)[C@@H]4C(=O)C[C@@]3(C)[C@]1(C)CC2` was tested, and the growth was -15.8% (active).
`CC(C)c1[nH]nc2c(NCc3ccc(-c4ccccn4)cc3)nc(SCCN)nc12` was tested, and the growth was -15.6% (active).

Reference: PubChem BioAssay (NCI)
